Measured values published in PubChem BioAssay AID651848 (The Scripps Research Institute Molecular Screening Center, 2012).
The other results are listed elsewhere or left out. No stated cut-off is given here; in the data, active means IC50 below about 10 µM; inactive means the rest.

Assay: PG9 anti-gp120 antibody binding compounds – biochemical, TR-FRET, HIV-1 gp120 antibody, dose response (AID 651848)
Conditions: TR-FRET PG9 antibody-gp120 binding inhibition

IC50, inactive:
CC1(C)Cc2ccccc2-c2[nH]c(=S)[nH]c(=O)c21 > 67.1 µM
S=c1[nH]c2ccccc2c2ccccc12 44.6 µM
COc1ccc(-c2c(C)nn3c(N4CCC(C(=O)N5CCCCC5)CC4)cc(C)nc23)cc1OC > 67 µM
Cc1cccc(Nc2nc3c(S(=O)(=O)c4ccccc4)nnn3c3ccccc23)c1C > 67 µM
O=C(Oc1ccccc1)Oc1ccc2c(c1)oc(=O)c1ccccc12 25.1 µM
O=C(Nc1nnc(-c2ccccc2F)s1)c1ccccc1F > 67.1 µM
COC(=O)C1=C(C)N(Cc2ccccc2C(F)(F)F)C(=NCc2ccc(OC)cc2)NC1c1cccc(C(F)(F)F)c1 (configuration not stated) > 67 µM
